Of roughly 8,800 targets only a part is listed; those with a hit were picked by preference. About 0.5% of all pairs of compound and target were hits.
Experiments:
Experiment in all cases: log2 fold change, soluble protein after heating vs DMSO (PISA); higher = thermal stabilisation; K562 lysate, 10 uM; active = over 0.2 and 3.5 SD of the protein, either way, in both replicates (recomputed)
lapatinib = compound: CS(=O)(=O)CCNCc1ccc(-c2ccc3ncnc(Nc4ccc(OCc5cccc(F)c5)c(Cl)c4)c3c2)o1 [lapatinib]
How it was run: (§1)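 To prepare the extract, K562 pellets were dounce-homogenised in PBS pH 7.4 with 1 mM MgCl2, giving crude material at 1 mg/mL protein. This was treated with 10 μM compound for 30 min, then heated in aliquots for 3 min over 48°C-58°C before pooling and addition of NP-40 to 0.5% at 4°C. Centrifugation at 21,000xg for 90 min left soluble protein in the supernatant, which TMTpro 16plex LC-MS/MS quantified with equalised channel sums. Results are log-two fold changes in thermal stability compared with solvent controls, from duplicates.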

pictilisib = compound: CS(=O)(=O)N1CCN(Cc2cc3nc(-c4cccc5[nH]ncc45)nc(N4CCOCC4)c3s2)CC1 [pictilisib]
How it was run: as §1

crizotinib = compound: C[C@@H](Oc1cc(-c2cnn(C3CCNCC3)c2)cnc1N)c1c(Cl)ccc(F)c1Cl [crizotinib]
How it was run: as §1

[1] = compound: C[C@H](C1=CC=C(C=C1)C(=O)NC2=C3C=CNC3=NC=C2)N
How it was run: as §1

duvelisib = compound: C[C@H](Nc1ncnc2nc[nH]c12)c1cc2cccc(Cl)c2c(=O)n1-c1ccccc1 [duvelisib]
How it was run: as §1

gandotinib = compound: Cc1cc(Nc2cc(CN3CCOCC3)c3nc(C)c(Cc4ccc(Cl)cc4F)n3n2)n[nH]1 [gandotinib]
How it was run: as §1

tozasertib = compound: Cc1cc(Nc2cc(N3CCN(C)CC3)nc(Sc3ccc(NC(=O)C4CC4)cc3)n2)n[nH]1 [tozasertib]
How it was run: as §1

doramapimod = compound: Cc1ccc(-n2nc(C(C)(C)C)cc2NC(=O)Nc2ccc(OCCN3CCOCC3)c3ccccc23)cc1 [doramapimod]
How it was run: as §1

bafetinib = compound: Cc1ccc(NC(=O)c2ccc(CN3CC[C@H](N(C)C)C3)c(C(F)(F)F)c2)cc1Nc1nccc(-c2cncnc2)n1 [bafetinib]
How it was run: as §1

[2] = compound: Cc1cccc(CC(=O)N2CCc3c2ccc(-c2cn(C)c4ncnc(N)c24)c3F)n1
How it was run: as §1

nilotinib = compound: Cc1cn(-c2cc(NC(=O)c3ccc(C)c(Nc4nccc(-c5cccnc5)n4)c3)cc(C(F)(F)F)c2)cn1 [nilotinib]
How it was run: as §1

[3] = compound: Cc1nc(Nc2n[nH]c3c2CN(C(=O)N[C@H](CN(C)C)c2ccccc2)C3(C)C)c2sccc2n1
How it was run: as §1

dasatinib = compound: Cc1nc(Nc2ncc(C(=O)Nc3c(C)cccc3Cl)s2)cc(N2CCN(CCO)CC2)n1 [dasatinib]
How it was run: as §1

[4] = compound: Cc1ncc(-c2ccnc(Nc3ccc(S(C)(=O)=O)cc3)n2)n1C(C)C
How it was run: as §1

[5] = compound: Cn1cc(-c2ccc3c(c2)CCN3C(=O)Cc2cccc(C(F)(F)F)c2)c2c(N)ncnc21
How it was run: as §1

quisinostat = compound: Cn1cc(CNCC2CCN(c3ncc(C(=O)NO)cn3)CC2)c2ccccc21 [quisinostat]
How it was run: as §1

tipifarnib = compound: Cn1cncc1[C@@](N)(c1ccc(Cl)cc1)c1ccc2c(c1)c(-c1cccc(Cl)c1)cc(=O)n2C [tipifarnib]
How it was run: as §1

[6] = compound: NC(=O)Nc1cc(-c2cccc(F)c2)sc1C(=O)N[C@H]1CCCNC1
How it was run: as §1

[7] = compound: NC(=O)c1cnc(N[C@@H]2CCCC[C@@H]2N)nc1Nc1cccc(-n2nccn2)c1
How it was run: as §1

[8] = compound: NC1(c2ccc(-c3nc4ccn5c(=O)[nH]nc5c4cc3-c3ccccc3)cc2)CCC1
How it was run: as §1

Measured: log2 fold change

SEC62 (UniProt Q99442)
UniProt Q99442, sequence (Q99442 whole entry, looked up): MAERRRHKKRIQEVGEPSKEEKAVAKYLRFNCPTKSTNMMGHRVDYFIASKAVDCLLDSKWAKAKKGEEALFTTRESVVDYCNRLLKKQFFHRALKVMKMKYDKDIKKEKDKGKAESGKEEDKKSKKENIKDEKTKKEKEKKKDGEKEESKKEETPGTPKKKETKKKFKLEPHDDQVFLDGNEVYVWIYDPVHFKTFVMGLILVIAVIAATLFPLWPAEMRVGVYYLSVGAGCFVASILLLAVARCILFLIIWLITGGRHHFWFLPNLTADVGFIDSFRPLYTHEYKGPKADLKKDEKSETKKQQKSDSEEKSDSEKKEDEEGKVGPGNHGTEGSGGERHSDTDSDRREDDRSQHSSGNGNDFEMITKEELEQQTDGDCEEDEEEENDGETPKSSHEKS
inactive: lapatinib 0.028 | pictilisib -0.029 | crizotinib 0.011 | [1] 0.231 | duvelisib 0 | gandotinib -0.07 | tozasertib -0.024 | doramapimod 0.002 | bafetinib 0.029 | [2] -0.072 | nilotinib 0.013 | [3] -0.032 | dasatinib 0.01 | [4] -0.038 | [5] -0.011 | quisinostat 0.083 | tipifarnib -0.055 | [6] -0.045 | [7] -0.007 | [8] -0.01

RPTOR (UniProt Q8N122)
UniProt Q8N122, sequence (Q8N122 whole entry, looked up): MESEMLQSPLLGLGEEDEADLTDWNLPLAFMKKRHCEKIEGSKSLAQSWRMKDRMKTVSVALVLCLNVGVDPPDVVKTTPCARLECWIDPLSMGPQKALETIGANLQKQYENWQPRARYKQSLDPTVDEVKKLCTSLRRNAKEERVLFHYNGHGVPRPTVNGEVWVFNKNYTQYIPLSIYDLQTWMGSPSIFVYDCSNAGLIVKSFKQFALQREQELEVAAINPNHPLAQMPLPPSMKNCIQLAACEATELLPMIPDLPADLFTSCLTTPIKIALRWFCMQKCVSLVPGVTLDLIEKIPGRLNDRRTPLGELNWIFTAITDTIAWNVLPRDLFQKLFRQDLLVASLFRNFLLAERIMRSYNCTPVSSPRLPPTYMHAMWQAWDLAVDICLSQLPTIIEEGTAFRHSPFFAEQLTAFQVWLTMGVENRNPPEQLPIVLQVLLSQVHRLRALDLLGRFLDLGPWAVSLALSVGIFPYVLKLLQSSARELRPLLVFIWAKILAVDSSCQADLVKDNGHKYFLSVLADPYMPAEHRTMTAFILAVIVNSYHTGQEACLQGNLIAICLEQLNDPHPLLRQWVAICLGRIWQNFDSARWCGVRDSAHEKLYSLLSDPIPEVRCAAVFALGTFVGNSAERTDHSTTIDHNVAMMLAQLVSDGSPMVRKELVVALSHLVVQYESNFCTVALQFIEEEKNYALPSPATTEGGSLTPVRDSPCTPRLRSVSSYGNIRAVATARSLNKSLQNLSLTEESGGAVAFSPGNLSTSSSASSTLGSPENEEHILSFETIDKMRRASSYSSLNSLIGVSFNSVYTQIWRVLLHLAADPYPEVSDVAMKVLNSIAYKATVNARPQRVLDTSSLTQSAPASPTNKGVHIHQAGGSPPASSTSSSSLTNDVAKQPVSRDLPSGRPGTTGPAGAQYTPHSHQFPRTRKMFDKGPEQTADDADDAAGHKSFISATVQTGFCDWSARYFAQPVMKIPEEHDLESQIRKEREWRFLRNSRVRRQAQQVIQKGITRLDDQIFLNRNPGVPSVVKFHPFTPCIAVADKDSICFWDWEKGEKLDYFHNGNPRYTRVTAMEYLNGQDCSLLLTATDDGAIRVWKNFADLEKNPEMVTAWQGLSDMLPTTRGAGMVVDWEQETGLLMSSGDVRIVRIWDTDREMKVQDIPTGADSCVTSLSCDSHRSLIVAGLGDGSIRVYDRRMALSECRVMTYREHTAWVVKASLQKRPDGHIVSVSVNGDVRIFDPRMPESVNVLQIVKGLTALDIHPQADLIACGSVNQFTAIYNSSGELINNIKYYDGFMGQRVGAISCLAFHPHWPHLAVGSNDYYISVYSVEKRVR
inactive: lapatinib -0.001 | pictilisib -0.024 | crizotinib -0.056 | [1] -0.044 | duvelisib -0.024 | gandotinib -0.097 | tozasertib 0.019 | doramapimod 0.025 | bafetinib -0.057 | [2] 0.009 | nilotinib -0.005 | [3] -0.035 | dasatinib -0.041 | [4] -0.016 | [5] 0.011 | quisinostat -0.057 | tipifarnib 0.014 | [6] 0.047 | [7] 0.006 | [8] -0.041

SCCPDH (UniProt Q8NBX0)
UniProt Q8NBX0, sequence (Q8NBX0 whole entry, looked up): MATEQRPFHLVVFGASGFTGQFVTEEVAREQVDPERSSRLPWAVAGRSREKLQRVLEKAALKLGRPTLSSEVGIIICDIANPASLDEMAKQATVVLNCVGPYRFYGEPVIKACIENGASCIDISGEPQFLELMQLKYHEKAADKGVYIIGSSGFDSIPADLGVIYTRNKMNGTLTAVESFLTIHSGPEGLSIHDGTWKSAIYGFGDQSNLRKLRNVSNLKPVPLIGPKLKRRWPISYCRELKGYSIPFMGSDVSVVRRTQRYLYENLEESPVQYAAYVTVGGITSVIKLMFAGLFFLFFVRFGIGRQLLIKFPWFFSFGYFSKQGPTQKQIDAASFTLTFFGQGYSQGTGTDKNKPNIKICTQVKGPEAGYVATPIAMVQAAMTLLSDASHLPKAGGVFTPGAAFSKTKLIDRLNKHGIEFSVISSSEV
active: gandotinib 0.869
inactive: lapatinib 0.108 | pictilisib 0.006 | crizotinib 0.394 | [1] -0.179 | duvelisib 0.195 | tozasertib -0.052 | doramapimod -0.102 | bafetinib -0.015 | [2] 0.034 | nilotinib 0.12 | [3] -0.002 | dasatinib 0.058 | [4] 0.151 | [5] -0.019 | quisinostat -0.058 | tipifarnib 0.049 | [6] -0.217 | [7] -0.081 | [8] 0.022

RPS18 (UniProt P62269)
inactive: lapatinib -0.046 | pictilisib 0.006 | crizotinib -0.028 | [1] -0.186 | duvelisib -0.019 | gandotinib 0.071 | tozasertib 0.008 | doramapimod 0.026 | bafetinib -0.004 | [2] 0.094 | nilotinib 0.004 | [3] -0.02 | dasatinib -0.009 | [4] -0.039 | [5] -0.018 | quisinostat 0 | tipifarnib 0.031 | [6] -0.018 | [7] 0.014 | [8] -0.006

RFC3 (UniProt P40938)
inactive: lapatinib -0.045 | pictilisib -0.009 | crizotinib -0.043 | [1] -0.072 | duvelisib 0.037 | gandotinib -0.039 | tozasertib 0.027 | doramapimod 0.016 | bafetinib -0.051 | [2] 0.1 | nilotinib 0 | [3] -0.05 | dasatinib -0.036 | [4] 0.034 | [5] 0.021 | quisinostat -0.081 | tipifarnib 0.002 | [6] 0.094 | [7] 0.01 | [8] -0.006

SEC24D isoform 2 (UniProt O94855)
inactive: lapatinib 0.016 | pictilisib -0.03 | crizotinib 0 | [1] 0.031 | duvelisib 0.017 | gandotinib -0.02 | tozasertib 0.005 | doramapimod 0 | bafetinib -0.026 | [2] -0.019 | nilotinib -0.006 | [3] -0.016 | dasatinib -0.004 | [4] -0.029 | [5] 0.002 | quisinostat 0.01 | tipifarnib 0.001 | [6] -0.012 | [7] -0.004 | [8] 0.006

RALGAPB (UniProt Q86X10)
UniProt Q86X10, sequence (Q86X10 whole entry, looked up): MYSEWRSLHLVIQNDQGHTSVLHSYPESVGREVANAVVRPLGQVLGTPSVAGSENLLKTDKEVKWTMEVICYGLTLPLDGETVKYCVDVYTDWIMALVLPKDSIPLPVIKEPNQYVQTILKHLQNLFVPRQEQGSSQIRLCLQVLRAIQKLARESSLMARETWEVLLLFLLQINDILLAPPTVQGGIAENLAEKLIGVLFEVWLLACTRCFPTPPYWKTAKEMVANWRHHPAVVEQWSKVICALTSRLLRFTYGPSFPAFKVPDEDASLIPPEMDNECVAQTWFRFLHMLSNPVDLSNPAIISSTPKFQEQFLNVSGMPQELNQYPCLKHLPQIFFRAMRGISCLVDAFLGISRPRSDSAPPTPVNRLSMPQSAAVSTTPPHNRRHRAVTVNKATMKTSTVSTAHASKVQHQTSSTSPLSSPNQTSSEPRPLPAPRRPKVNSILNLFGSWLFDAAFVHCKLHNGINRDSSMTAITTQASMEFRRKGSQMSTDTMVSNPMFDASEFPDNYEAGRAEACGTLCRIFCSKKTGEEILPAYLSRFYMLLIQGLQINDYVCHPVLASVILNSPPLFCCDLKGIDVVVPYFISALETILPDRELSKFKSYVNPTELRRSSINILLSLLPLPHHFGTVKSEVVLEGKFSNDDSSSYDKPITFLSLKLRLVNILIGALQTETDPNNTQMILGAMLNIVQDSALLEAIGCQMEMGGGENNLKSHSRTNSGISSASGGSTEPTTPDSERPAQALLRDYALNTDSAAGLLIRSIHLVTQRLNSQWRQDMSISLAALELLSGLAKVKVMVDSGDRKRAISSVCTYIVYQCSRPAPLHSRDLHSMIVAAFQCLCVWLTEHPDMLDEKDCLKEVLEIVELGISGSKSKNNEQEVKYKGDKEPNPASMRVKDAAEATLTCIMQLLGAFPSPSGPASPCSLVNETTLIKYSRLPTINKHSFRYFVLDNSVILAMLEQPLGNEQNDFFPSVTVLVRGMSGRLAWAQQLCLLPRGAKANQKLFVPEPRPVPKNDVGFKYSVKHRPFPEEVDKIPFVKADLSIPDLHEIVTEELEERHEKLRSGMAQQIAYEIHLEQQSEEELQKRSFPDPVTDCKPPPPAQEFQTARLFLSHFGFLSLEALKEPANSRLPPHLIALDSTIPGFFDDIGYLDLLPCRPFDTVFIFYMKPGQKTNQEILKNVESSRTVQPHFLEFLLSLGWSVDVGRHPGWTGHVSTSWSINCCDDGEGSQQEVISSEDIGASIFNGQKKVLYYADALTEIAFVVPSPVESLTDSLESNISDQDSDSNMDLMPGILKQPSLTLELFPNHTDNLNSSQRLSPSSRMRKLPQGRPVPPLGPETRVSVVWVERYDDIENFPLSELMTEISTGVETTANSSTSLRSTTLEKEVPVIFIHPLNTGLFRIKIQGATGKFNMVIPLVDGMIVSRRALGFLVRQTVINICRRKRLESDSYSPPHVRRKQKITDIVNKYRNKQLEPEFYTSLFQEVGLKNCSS
inactive: lapatinib 0.021 | pictilisib -0.062 | crizotinib -0.088 | [1] -0.09 | duvelisib 0.103 | gandotinib -0.06 | tozasertib 0.062 | doramapimod 0.046 | bafetinib -0.043 | [2] 0.103 | nilotinib -0.022 | [3] 0.029 | dasatinib -0.026 | [4] 0.026 | [5] 0.015 | quisinostat -0.048 | tipifarnib -0.021 | [6] 0.053 | [7] -0.019 | [8] -0.044

RPL31 (UniProt P62899)
inactive: lapatinib -0.01 | pictilisib 0.009 | crizotinib 0.016 | [1] -0.006 | duvelisib 0.004 | gandotinib 0.005 | tozasertib -0.006 | doramapimod -0.041 | bafetinib -0.023 | [2] 0.029 | nilotinib 0.007 | [3] -0.034 | dasatinib 0.046 | [4] -0.036 | [5] -0.038 | quisinostat 0.043 | tipifarnib 0.021 | [6] -0.004 | [7] -0.018 | [8] 0.005

RFC4 (UniProt P35249)
inactive: lapatinib -0.01 | pictilisib -0.004 | crizotinib -0.027 | [1] -0.065 | duvelisib 0.01 | gandotinib -0.028 | tozasertib -0.027 | doramapimod 0.035 | bafetinib -0.018 | [2] 0.041 | nilotinib 0.001 | [3] -0.029 | dasatinib -0.068 | [4] -0.002 | [5] 0.047 | quisinostat -0.016 | tipifarnib -0.004 | [6] 0.03 | [7] 0.015 | [8] -0.011

SEC61G (UniProt P60059)
UniProt P60059, sequence (P60059 whole entry, looked up): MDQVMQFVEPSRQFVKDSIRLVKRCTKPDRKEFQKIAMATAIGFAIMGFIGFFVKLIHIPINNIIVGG
active: gandotinib 0.46
inactive: lapatinib -0.094 | pictilisib 0.139 | crizotinib 0.209 | [1] -0.331 | duvelisib 0.105 | tozasertib -0.168 | doramapimod 0.098 | bafetinib -0.192 | [2] 0.338 | nilotinib -0.007 | [3] -0.061 | dasatinib 0 | [4] 0.089 | [5] -0.033 | quisinostat -0.045 | tipifarnib 0.134 | [6] -0.01 | [7] 0.023 | [8] 0.053

SESN2 (UniProt P58004)
UniProt P58004, sequence (P58004 whole entry, looked up): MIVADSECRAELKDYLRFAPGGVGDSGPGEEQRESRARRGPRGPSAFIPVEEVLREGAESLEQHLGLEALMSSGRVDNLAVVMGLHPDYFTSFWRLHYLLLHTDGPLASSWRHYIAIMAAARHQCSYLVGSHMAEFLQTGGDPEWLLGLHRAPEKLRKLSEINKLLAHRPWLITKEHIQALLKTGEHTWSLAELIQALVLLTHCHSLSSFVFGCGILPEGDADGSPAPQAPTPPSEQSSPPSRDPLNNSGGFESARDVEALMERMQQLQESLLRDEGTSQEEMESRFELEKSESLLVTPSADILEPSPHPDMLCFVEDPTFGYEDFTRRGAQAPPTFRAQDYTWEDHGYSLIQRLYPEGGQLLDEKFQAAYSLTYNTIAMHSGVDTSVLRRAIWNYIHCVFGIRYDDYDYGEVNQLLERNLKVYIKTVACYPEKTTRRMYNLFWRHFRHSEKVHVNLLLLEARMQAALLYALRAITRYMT
inactive: lapatinib -0.085 | pictilisib -0.047 | crizotinib -0.042 | [1] 0.041 | duvelisib 0.047 | gandotinib 0.038 | tozasertib -0.006 | doramapimod -0.031 | bafetinib -0.15 | [2] 0.003 | nilotinib 0.019 | [3] 0.027 | dasatinib -0.023 | [4] 0.021 | [5] 0.028 | quisinostat -0.051 | tipifarnib 0.007 | [6] 0.092 | [7] 0.034 | [8] -0.057

SAP30 (UniProt O75446)
active: [3] -0.464
inactive: lapatinib -0.064 | pictilisib -0.036 | crizotinib 0.044 | [1] 0.042 | duvelisib 0.004 | gandotinib -0.036 | tozasertib -0.056 | doramapimod 0.013 | bafetinib -0.073 | [2] 0.012 | nilotinib 0.104 | dasatinib -0.063 | [4] -0.124 | [5] 0.012 | quisinostat -0.111 | tipifarnib -0.026 | [6] 0.037 | [7] -0.035

RAB1B (UniProt Q9H0U4)
inactive: lapatinib 0.021 | pictilisib 0.053 | crizotinib 0.031 | duvelisib 0.033 | gandotinib 0.156 | tozasertib 0.011 | doramapimod -0.052 | bafetinib -0.038 | nilotinib 0.016 | [3] 0.003 | dasatinib -0.058 | [4] -0.029 | [5] -0.001 | quisinostat 0.016 | tipifarnib -0.04 | [6] -0.052 | [7] -0.041 | [8] 0.002
active: [1] -0.35 | [2] 0.242

RDX (UniProt P35241)
active: [1] 0.546
inactive: lapatinib -0.018 | pictilisib 0.02 | crizotinib 0.063 | duvelisib 0.005 | gandotinib -0.093 | tozasertib -0.005 | doramapimod -0.045 | bafetinib 0.077 | [2] -0.136 | nilotinib -0.003 | [3] -0.006 | dasatinib 0.037 | [4] 0.048 | [5] -0.008 | quisinostat 0.047 | tipifarnib 0.013 | [6] -0.007 | [7] 0.002 | [8] 0.006

RIPK1 (UniProt Q13546)
UniProt Q13546, sequence (Q13546 whole entry, looked up): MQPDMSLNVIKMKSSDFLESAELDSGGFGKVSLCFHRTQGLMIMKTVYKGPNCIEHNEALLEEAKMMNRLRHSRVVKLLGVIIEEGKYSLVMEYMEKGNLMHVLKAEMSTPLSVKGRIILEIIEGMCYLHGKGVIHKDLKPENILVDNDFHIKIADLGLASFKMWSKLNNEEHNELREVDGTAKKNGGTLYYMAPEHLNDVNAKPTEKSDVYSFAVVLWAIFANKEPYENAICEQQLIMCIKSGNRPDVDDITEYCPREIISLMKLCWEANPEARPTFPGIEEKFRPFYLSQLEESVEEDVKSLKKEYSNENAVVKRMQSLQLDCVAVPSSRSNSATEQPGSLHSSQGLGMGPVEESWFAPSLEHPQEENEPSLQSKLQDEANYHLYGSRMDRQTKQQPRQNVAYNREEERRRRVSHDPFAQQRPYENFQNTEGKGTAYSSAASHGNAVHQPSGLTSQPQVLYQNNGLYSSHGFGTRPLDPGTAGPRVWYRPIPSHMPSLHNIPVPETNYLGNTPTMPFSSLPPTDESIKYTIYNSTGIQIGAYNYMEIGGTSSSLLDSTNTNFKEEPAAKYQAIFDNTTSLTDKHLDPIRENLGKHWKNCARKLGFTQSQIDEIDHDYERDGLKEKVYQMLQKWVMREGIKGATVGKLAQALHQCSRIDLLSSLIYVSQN
active: gandotinib 0.256 | tozasertib 0.326 | [2] 0.755 | [4] 0.248 | [5] 0.723
inactive: lapatinib 0.006 | pictilisib -0.002 | crizotinib 0.061 | [1] -0.026 | duvelisib -0.05 | doramapimod 0.038 | bafetinib 0.007 | nilotinib -0.053 | [3] -0.014 | dasatinib 0.087 | quisinostat -0.074 | tipifarnib -0.064 | [6] 0.015 | [7] 0.01 | [8] -0.047

From the supplement of paper PMC10849652
